# Results filed as inconclusive are left out. A number with no mark means an inactive call. The source made the active and inactive calls. The call rests on the fitted dose curve; in most records, active means well fitted inhibition curve with a large enough effect; inconclusive means small, poorly fitted or top-dose-only effect; inactive means no such curve, though single readings can be large or run the other way.
# Target: Retinal dehydrogenase 2 (Homo sapiens) (UniProt O94788)
# Experiment: qHTS for Inhibitors of the Aldehyde Dehydrogenase Family (ALDH1A2) Confirmation screens (AID 2061314); further: nearly all actives have a fitted effect of over 65% in size; further: potency means the concentration at half of the fitted maximal effect; on activity, negative = inhibition: on the % scale 0 is the no-effect control and ±100 the full control effect
# Conditions: ALDH1A2 enzyme inhibition qHTS confirmation; series mostly up to 45.9 µM; activity, negative = inhibition: at the top concentration
Compound,"activity, negative = inhibition",outcome,Potency
Cc1[nH]c(=O)c(C#N)cc1-c1ccncc1,-6.47%,,
N=C(N)c1ccc(N)cc1,,inactive,
Cc1scc2c1N(C(=O)CN1CCN(C)CC1)c1ccccc1NC2=O,-5.4%,,
Cc1cc(O)c2c(c1)C(=O)c1cc(O)cc(O)c1C2=O,,,6.34 µM (active)
c1ccc(C(NCCNC(c2ccccc2)c2ccccc2)c2ccccc2)cc1,,inactive,
CCc1ccc(/C=C2/SC(=S)NC2=O)cc1,-2.86%,,
NC(=O)c1cc[n+](CC2=C(C(=O)O)N3C(=O)[C@@H](NC(=O)[C@@H](c4ccccc4)S(=O)(=O)[O-])[C@H]3SC2)cc1,-18.9%,,
Cc1cc(Cn2cnc3c2C[C@@H](C(=O)O)N(C(=O)C(c2ccccc2)c2ccccc2)C3)ccc1N,-17.8%,,
CC1CN(S(=O)(=O)c2cccc3cnccc23)CCN1 (configuration not stated),-9.02%,,
Oc1ccc(Cn2cc[nH]c2=S)cc1,-14.6%,,
CN(C)C(=O)/N=N/C(=O)N(C)C,,,12.7 µM (active)
CN1CCN(CC(=O)N2c3ccccc3C(=O)Nc3cccnc32)CC1,4.43%,,
O=c1c(O)c(-c2cc(O)c(O)c(O)c2)oc2cc(O)cc(O)c12,,inactive,

# Target: Retinaldehyde dehydrogenase 3 (Homo sapiens) (UniProt P47895)
# Experiment: qHTS for Inhibitors of the Aldehyde Dehydrogenase Family (ALDH1A3) Primary screen (AID 2061315);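 further: plate controls were DMSO vehicle for no effect and reference inhibitor for full effect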
# Conditions: ALDH inhibition qHTS; series mostly up to 56 µM; activity change, negative = inhibition: at the top concentration
row,Compound,"activity change, negative = inhibition"
1,COc1ccccc1N1CCN(CCCNc2cc(=O)n(C)c(=O)n2C)CC1,14.9%
2,CC(C)NCC(O)COc1cccc2[nH]ccc12 (configuration not stated),-24.1%
3,CCNc1nc2c(ncn2[C@H]2C[C@H](O)[C@@H](CO)O2)c(=O)[nH]1,1.9%
4,Nc1ncnc2c1c(-c1ccc(Oc3ccccc3)cc1)cn2C1CCCC1,0.413%
5,O=C(Nc1ccc2[nH]ncc2c1)C1CCC1,-15.9%
6,Clc1ccc2c(c1)N=C(N1CCNCC1)c1ccccc1N2,2.83%
7,CCCCN(CC)c1nc(C)nc2c1c(C)cn2-c1c(C)cc(C)cc1C,-13%
8,O=C(O)CCc1nc(-c2ccccc2)c(-c2ccccc2)o1,6.59%
9,CCN1CCC[C@H]1CNC(=O)c1cc(S(N)(=O)=O)ccc1OC,16.5%
10,Cc1nn(-c2ccccc2)c(C)c1/C=N/N1CCN(Cc2ccccc2)CC1,0.358%
11,CN(C)CCC(c1ccccc1)c1ccccn1 (configuration not stated),-5.13%
12,CS(=O)(=O)c1ccc(-n2nc(C(F)(F)F)cc2-c2ccc(F)cc2)cc1,16.6%

# Target: Aldehyde dehydrogenase 1A1 (Homo sapiens) (UniProt P00352)
# Experiment: qHTS for Inhibitors of the Aldehyde Dehydrogenase Family (ALDH1A1) Confirmatory screens (AID 2061316); further: nearly all actives have a fitted effect of over 65% in size; further: potency means the concentration at half of the fitted maximal effect; on activity change, negative = inhibition: on the % scale 0 is the no-effect control and ±100 the full control effect
# Conditions: ALDH inhibition qHTS; series mostly up to 47.3 µM; activity change, negative = inhibition: at the top concentration
Compound,Potency,outcome,"activity change, negative = inhibition"
NC(=S)c1ccc[n+]([C@@H]2O[C@@H](COP(=O)([O-])OP(=O)(O)OC[C@H]3O[C@@H](n4cnc5c(N)ncnc54)[C@H](OP(=O)(O)O)[C@@H]3O)C(O)C2O)c1 (some centres not stated),25.2 µM (active),,
O=Nc1ccc2oc(=O)ccc2c1,0.283 µM (active),,
N.N.N.N.N.N.N.N.N.N.N.N.N.N.O.O.[Ru+4].[Ru+5].[Ru+5],,inactive,
CN1CCC2(CCN3CCc4c(oc5ccccc45)C3C2)N(C)C1=O (configuration not stated),,,-15%
Cc1cn[nH]c1,,,-2.23%
O=NN(CCCl)C(=O)NCCCl,22.5 µM (active),,
Cc1cc(O)c2c(c1)C(=O)c1cc(O)cc(O)c1C2=O,2.52 µM (active),,
c1ccc(C(NCCNC(c2ccccc2)c2ccccc2)c2ccccc2)cc1,,inactive,
O=C(/C=C/c1ccc(O)cc1)c1ccc(O)cc1O,3.18 µM (active),,
CC1CN(S(=O)(=O)c2cccc3cnccc23)CCN1 (configuration not stated),,,-9.9%
O=C(O)c1cc(=O)c2c(Cl)cc(Cl)cc2[nH]1,,,-34.7%
CN1CCN(CC(=O)N2c3ccccc3C(=O)Nc3cccnc32)CC1,,,-0.161%
CC1=C(C)C(=O)C(CCCCC#CCCCC#CCO)=C(C)C1=O,1.27 µM (active),,

# System: not listed separately
# Experiment: BET inhibitor-based combinations targeting novel dependencies in MECOM-rearranged (r) AML: SET-2 cell line (AID 2202231);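 further: plate controls were DMSO treated cells for no effect and wells without cells for full effect; nearly all actives have a fitted effect of over 35% in size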
# Conditions: SET-2 AML cells viability, CellTiter-Glo luminescence, 48 h; viability: stronger effect = lower value, concentration not given here
# How it was run: (§1)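 Viability of cells (500 per well) is scored by luminescent CellTiter-Glo at 48 hr post-dosing. Eleven-point titrations are normalized to DMSO and empty controls and reduced to AUC values.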
row,Compound,viability
1,Cc1[nH]c(=O)c(C#N)cc1-c1ccncc1,118%
2,O=NN(CCCl)C(=O)NCCCl,104%
3,CCc1ccc(/C=C2/SC(=S)NC2=O)cc1,89.4%

# System: not listed separately
# Experiment: BET inhibitor-based combinations targeting novel dependencies in MECOM-rearranged (r) AML: OCI-AML3 cell line (AID 2202232); further: nearly all actives have a fitted effect of over 35% in size; further: potency means the concentration at half of the fitted maximal effect;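 on viability (% of control): plate controls were DMSO vehicle wells for no effect and wells without cells for full effect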
# Conditions: CellTiter-Glo luminescence, 48 h; Potency: OCI-AML3 viability; series mostly up to 46 µM; viability (% of control): at the top concentration
# How it was run: as §1
Compound,viability (% of control),Potency
Cc1[nH]c(=O)c(C#N)cc1-c1ccncc1,104%,
O=NN(CCCl)C(=O)NCCCl,75.8%,
Cc1cc(O)c2c(c1)C(=O)c1cc(O)cc(O)c1C2=O,,9.34 µM (active)
CCc1ccc(/C=C2/SC(=S)NC2=O)cc1,74.3%,
O=C(/C=C/c1ccc(O)cc1)c1ccc(O)cc1O,,14.8 µM (active)

# System: not listed separately
# Experiment: BET inhibitor-based combinations targeting novel dependencies in MECOM-rearranged (r) AML: MV-4-11 cell line (AID 2202233); further: nearly all actives have a fitted effect of over 45% in size; further: potency means the concentration at half of the fitted maximal effect;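 on viability, % of control: plate controls were DMSO for no effect and blank wells for full effect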
# Conditions: MV-4-11 AML viability, CellTiter-Glo luminescence, 48 h; series mostly up to 46 µM; viability, % of control: at the top concentration
# How it was run: (§2)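 Using pin-tool transfer, drugs were added in 11 doses to cells (500/well), incubated 48 hr, and assessed with CellTiter-Glo. Z-AUC is a mean-centring transformation applied separately to each screened line.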
Compound,"viability, % of control",Potency
Cc1[nH]c(=O)c(C#N)cc1-c1ccncc1,107%,
O=NN(CCCl)C(=O)NCCCl,71.4%,
Cc1cc(O)c2c(c1)C(=O)c1cc(O)cc(O)c1C2=O,95.5%,
CCc1ccc(/C=C2/SC(=S)NC2=O)cc1,98%,
O=C(/C=C/c1ccc(O)cc1)c1ccc(O)cc1O,,11.8 µM (active)

# System: not listed separately
# Experiment: BET inhibitor-based combinations targeting novel dependencies in MECOM-rearranged (r) AML: HNT-34 cell line (AID 2202234); further: nearly all actives have a fitted effect of over 35% in size; further: potency means the concentration at half of the fitted maximal effect;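 on viability (% of control): plate controls were vehicle wells for no effect and cell-free wells for full effect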
# Conditions: HNT-34 AML viability, CellTiter-Glo luminescence, 48 h; series mostly up to 46 µM; viability (% of control): at the top concentration
# How it was run: as §2
Compound,viability (% of control),Potency
Cc1[nH]c(=O)c(C#N)cc1-c1ccncc1,99.5%,
O=NN(CCCl)C(=O)NCCCl,91.3%,
CCc1ccc(/C=C2/SC(=S)NC2=O)cc1,91%,
O=C(/C=C/c1ccc(O)cc1)c1ccc(O)cc1O,,9.34 µM (active)

# System: not listed separately
# Experiment: BET inhibitor-based combinations targeting novel dependencies in MECOM-rearranged (r) AML: UCSD-AML1 cell line (AID 2202235);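 further: plate controls were DMSO vehicle wells for no effect and blank wells for full effect; nearly all actives have a fitted effect of over 40% in size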
# Conditions: UCSD-AML1 AML cells viability, CellTiter-Glo, 48 h; series mostly up to 46 µM; viability (% of control): at the top concentration
# How it was run: as §2
row,Compound,viability (% of control)
1,Cc1[nH]c(=O)c(C#N)cc1-c1ccncc1,103%
2,Cc1cn[nH]c1,112%
3,O=NN(CCCl)C(=O)NCCCl,109%
4,Cc1cc(O)c2c(c1)C(=O)c1cc(O)cc(O)c1C2=O,119%
5,CCc1ccc(/C=C2/SC(=S)NC2=O)cc1,89.6%
6,O=C(/C=C/c1ccc(O)cc1)c1ccc(O)cc1O,99%
7,O=c1c(O)c(-c2cc(O)c(O)c(O)c2)oc2cc(O)cc(O)c12,105%
